GSH bead fluor = GSH bead compound fluorescence profile | GSH beads flow cytometry, compound fluorescence 488/530 nm; active compounds read high | fluorescence (KMESF) at 10 µM | 0.25% of 190,000 active | AID 1776; in the data active means fluorescence above about 89;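 further: glutathione beads carrying GST-tagged Bcl family fusion proteins plus one bare bead set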
RGS16-Gao = modulates binding between human RGS16 and Galphao. O15492+P09471. bead-based flow cytometry RGS16-Galphao binding, fluorescence; actives lie on both sides. binding response (% of control), % at 10 µM. 0.38% of 220,000 active;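 further: Galphao activated by GDP with aluminum fluoride before binding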
Target sequence (O15492 whole entry, looked up): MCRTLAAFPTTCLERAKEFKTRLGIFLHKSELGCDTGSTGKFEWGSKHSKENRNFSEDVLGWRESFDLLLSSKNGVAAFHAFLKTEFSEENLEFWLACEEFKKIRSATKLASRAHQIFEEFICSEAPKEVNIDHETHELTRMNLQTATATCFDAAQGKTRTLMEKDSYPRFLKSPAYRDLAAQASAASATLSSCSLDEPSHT
Target sequence (P09471 whole entry, looked up): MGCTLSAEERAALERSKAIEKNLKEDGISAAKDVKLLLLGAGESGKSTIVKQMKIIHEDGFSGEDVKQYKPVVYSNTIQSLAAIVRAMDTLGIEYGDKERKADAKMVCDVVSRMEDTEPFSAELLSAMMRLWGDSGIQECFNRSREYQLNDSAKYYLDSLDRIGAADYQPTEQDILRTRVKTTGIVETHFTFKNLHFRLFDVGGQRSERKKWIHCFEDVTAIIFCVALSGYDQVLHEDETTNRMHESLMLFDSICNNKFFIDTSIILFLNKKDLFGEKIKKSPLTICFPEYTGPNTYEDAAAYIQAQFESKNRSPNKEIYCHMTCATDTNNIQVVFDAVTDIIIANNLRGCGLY
Avidin bead fluor = compound fluoresces at 488/530 nm on avidin beads | compound fluorescence 488/530 nm, flow cytometry; active compounds read high | fluorescence (KMESF) at 10 µM | 0.38% of 220,000 active | AID 1775; in the data active means fluorescence above about 47
RGS4-Gao reg = human RGS4-Galphao interaction regulation; P09471; AID 1415; Multiplexed bead flow cytometry, RGS4-Galphao binding; actives lie on both sides; 0.33% of 220,000 active; binding response (% of control), % at 10 µM; in the data active means binding response below about 49% or above about 150%; inactive means in between;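 further: fluorescent Galphao activated with aluminum fluoride binding bead-coupled RGS4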
Target sequence (P09471 whole entry, looked up): as above
RGS8-Gao = regulators of human RGS8-Galphao interaction; multiplexed bead flow cytometry, RGS8-Galphao binding; actives lie on both sides; P09471; AID 1423; response (percent of control binding), % at 10 µM; 0.34% of 220,000 active; in the data active means response below about 60% or above about 140%; inactive means in between;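 further: Galphao activated as the GDP aluminium fluoride complex binding bead-coupled RGS8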
RGS7-Gao = human RGS7-Galphao interaction regulation; Multiplexed bead flow cytometry, RGS7-Galphao binding; actives lie on both sides; binding response (% of control), % at 10 µM; 0.35% of 220,000 active; in the data active means binding response below about 49% or above about 150%; inconclusive means no clear call, values can overlap the other calls; inactive means in between;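 further: fluorescent Galphao held in activated GDP-AlF4 state binding bead-coupled RGS7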
RGS4-Gao HTS = regulators of human RGS4-Galphao interaction; AID 1504; RGS4–Galpha-o binding response, % at 10 µM; 99% of 1,600 active; shares compounds with RGS16-Gao; multiplexed bead flow cytometry, RGS–Galpha-o binding;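 further: fluorescently labeled Galpha-o bound to GDP with aluminium fluoride binding biotinylated RGS beads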
Avidin counter = counter-screen: compounds disrupting biotin binding to avidin beads. shares compounds with RGS16-Gao. streptavidin beads, fluorescein-biotin binding, flow cytometry. inhibition, % at 10 µM. AID 1783. 1,700 tested, under 10 active;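 active means inhibition above 50%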;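 further: median green fluorescence of gated singlet beads compared with DMSO control wells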
RGS8-Gao single = RGS8-Galphao interaction regulation, single point confirmation | shares compounds with RGS16-Gao | bead-based flow cytometry RGS8-Galphao binding, fluorescence; actives lie on both sides | binding response (% of control), % at 10 µM | 3% of 1,700 active; in the data active means binding response below about 72% or above about 130%; inactive means in between;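 further: Galphao activated as GDP AlF4 complex before binding bead RGS8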
RGS7-Gao single = confirmation of regulators of human RGS7-Galphao interaction. bead-based flow cytometry RGS7-Galphao binding; actives lie on both sides. 7.8% of 1,700 active. response (percent of control binding), % at 10 µM. AID 1837. shares compounds with RGS16-Gao; in the data active means response below about 75% or above about 130%; inactive means in between;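 further: fluorescent Galphao activated with GDP and aluminum fluoride binding bead-coupled RGS7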
RGS16-Gao conf = confirmation of regulators of human RGS16-Galphao interaction. shares compounds with RGS16-Gao. bead-based flow cytometry, RGS16-Galphao binding; actives lie on both sides. response (% of control binding), % at 10 µM. 4% of 1,700 active; in the data active means response below about 74% or above about 130%; inactive means in between;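 further: Galphao activated as the GDP aluminium fluoride complex binding bead-coupled RGS16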
RGS4-Gao single = RGS4-Galphao interaction regulation, single point confirmation. shares compounds with RGS16-Gao. RGS4-Galphao binding, multiplexed bead flow cytometry; actives lie on both sides. binding response (% of control), % at 10 µM. 4% of 1,700 active; in the data active means binding response below about 74% or above about 130%; inactive means in between
RGS19-Gao single = RGS19-Galphao interaction regulation, single point confirmation; shares compounds with RGS16-Gao; bead-based flow cytometry RGS19-Galphao binding; actives lie on both sides; response (percent of control binding), % at 10 µM; 5% of 1,700 active; AID 1841; in the data active means response below about 50% or above about 160%; inactive means in between
Of the large screens only hits and unclear results are named; the others gave an inactive call (follow-up assays come after a bar, where shown); [ ] = dose if it differs, or a comment. Shown are actives, neighbours in structure and some others; about 1.2% of the full set was active somewhere. Unless noted, how the calls were made is not given here.

O=C1CCCc2ccccc2N1Cc1ccc(F)cc1	RGS7-Gao 170[activator] | RGS4-Gao HTS 111 | Avidin counter inactive | RGS8-Gao single inactive | RGS7-Gao single inactive | RGS16-Gao conf inactive | RGS4-Gao single inactive | RGS19-Gao single inactive
CCC1C(=NO)C(CC)C(c2ccccc2)NC1c1ccccc1 (stereo unspecified)	none
CC(C)OC(=O)COc1cc(O)c2c(=O)cc(-c3ccccc3)oc2c1	RGS7-Gao inconclusive (no result: GSH bead fluor)
CCN1/C(=C/C=C/C=C/c2sc3ccccc3[n+]2CC)Sc2ccccc21	RGS4-Gao reg 31 (no result: Avidin bead fluor) | Avidin counter inactive | RGS8-Gao single 63 | RGS7-Gao single inactive | RGS16-Gao conf 58 | RGS4-Gao single -8.0
Cc1cc2cc3c(cc2nc1SCC(=O)Nc1nc(C)c(C)s1)OCO3	RGS4-Gao reg 164[activator] | Avidin counter inactive | RGS8-Gao single inactive | RGS7-Gao single inactive | RGS16-Gao conf inactive | RGS4-Gao single inactive | RGS19-Gao single inactive
O=C(c1ccc(Oc2cc(Cl)cc(Cl)c2)o1)N1CCCCC1	RGS7-Gao inconclusive (no result: GSH bead fluor)
CC(=O)c1ccc(-n2c(SCC(=O)c3c[nH]c4ccccc34)nc3ccccc3c2=O)cc1	Avidin bead fluor 2389, RGS4-Gao reg 179.3[activator], RGS7-Gao 184.2[activator] | Avidin counter inactive | RGS8-Gao single inactive | RGS7-Gao single inactive | RGS16-Gao conf inactive | RGS4-Gao single inactive | RGS19-Gao single inactive
Cc1cc(C)c(C#N)c(SCCS(=O)(=O)c2ccc(C(C)(C)C)cc2)n1	none (no result: RGS16-Gao, Avidin bead fluor, RGS4-Gao reg, RGS8-Gao, RGS7-Gao) | Avidin counter inactive | RGS8-Gao single inactive | RGS7-Gao single inactive | RGS16-Gao conf inactive | RGS4-Gao single inactive | RGS19-Gao single inactive
CC1=CC(C)(C)N=C(NC#N)N1	RGS4-Gao reg 42, RGS7-Gao 44 | Avidin counter inactive | RGS8-Gao single inactive | RGS7-Gao single inactive | RGS16-Gao conf inactive | RGS4-Gao single inactive | RGS19-Gao single inactive
COC(=O)c1ccccc1NC(=S)N(Cc1ccc2c(c1)OCO2)Cc1cc2ccc(C)cc2[nH]c1=O	none
CCOc1ccc(NS(=O)(=O)c2ccc(C)c(C(=O)NCCCn3ccnc3)c2)cc1	none
CCOC(=O)c1c(NC(=O)COC)sc(C(C)=O)c1C	none
CCOC(=O)c1c(C)[nH]c(C)c1C(=O)CSc1nc2ccccc2c(=O)n1-c1ccc(CC)cc1	none
COCCNC(=S)NC(=O)CC12CC3CC(CC(C3)C1)C2	none
Cc1c(Cl)cccc1Nc1ncccc1C(=O)OCC(O)CO (stereo unspecified)	RGS7-Gao inconclusive (no result: GSH bead fluor)
O=C(CNC(=O)c1ccccc1)NCc1ccc(Cl)cc1	RGS7-Gao 150.1[activator] | RGS4-Gao HTS 104.2 | Avidin counter inactive | RGS8-Gao single inactive | RGS7-Gao single inactive | RGS16-Gao conf inactive | RGS4-Gao single inactive | RGS19-Gao single inactive
O=C(Nc1ccc(C(=O)O)cc1)Nc1cccc([N+](=O)[O-])c1	RGS8-Gao 150[activator] | RGS4-Gao HTS 122 | Avidin counter inactive | RGS8-Gao single inactive | RGS7-Gao single inactive | RGS16-Gao conf inactive | RGS4-Gao single inactive | RGS19-Gao single inactive
CCOC(=O)C(C)Sc1nc2c([nH]c3ccccc32)c(=O)n1C (stereo unspecified)	none
CC1(C)CC(=O)C2=C(C1)Nc1ccccc1NC2c1cccnc1 (stereo unspecified)	none
CCn1cc(C(=O)O)c(=O)c2cc(F)c(N3CCN(C(=S)NC(=O)c4ccccc4)CC3)cc21	RGS7-Gao inconclusive (no result: GSH bead fluor)
COc1ccc(-n2nc(C(=O)NCC(=O)N3CCN(c4ccccn4)CC3)c3ccccc3c2=O)cc1Cl	none
N#C/C(=C(/O)CSc1nnc(Cc2cccs2)n1C1CCCCC1)c1nc2ccccc2[nH]1	GSH bead fluor 228, RGS4-Gao reg 33, RGS8-Gao 51, RGS7-Gao 46 | Avidin counter inactive | RGS8-Gao single inactive | RGS7-Gao single inactive | RGS16-Gao conf inactive | RGS4-Gao single inactive | RGS19-Gao single inactive
CCC(C)(C)NC(=O)C1CCN(S(=O)(=O)c2cccs2)CC1	RGS16-Gao 364[activator], Avidin bead fluor 80, RGS4-Gao reg 465[activator], RGS7-Gao 424[activator] | Avidin counter inactive | RGS8-Gao single inactive | RGS7-Gao single inactive | RGS16-Gao conf inactive | RGS4-Gao single inactive | RGS19-Gao single inactive
COCCN1Cc2cccc(C(=O)NCc3cccs3)c2C1=O	none
CCN(CC)S(=O)(=O)c1ccc(NC(=O)C(OC)c2ccccc2)cc1 (stereo unspecified)	none (no result: RGS16-Gao, Avidin bead fluor, RGS4-Gao reg, RGS8-Gao, RGS7-Gao) | Avidin counter inactive | RGS8-Gao single inactive | RGS7-Gao single inactive | RGS16-Gao conf inactive | RGS4-Gao single inactive | RGS19-Gao single inactive
CCOC(=O)N1CN(C(=O)OCC)CN(C(=O)OCC)C1	RGS16-Gao -22.4, RGS4-Gao reg -37.6, RGS8-Gao 5.2, RGS7-Gao inconclusive (no result: GSH bead fluor) | Avidin counter inactive | RGS8-Gao single inactive | RGS7-Gao single 74.1 | RGS16-Gao conf inactive | RGS4-Gao single inactive | RGS19-Gao single inactive
CS(=O)(=O)NCC(c1cccnc1)N1CCN(c2ccccc2F)CC1 (stereo unspecified)	RGS7-Gao inconclusive (no result: GSH bead fluor)
Cc1cc(=O)oc2cc(Oc3ccc([N+](=O)[O-])cc3[N+](=O)[O-])ccc12	RGS16-Gao 25 | RGS4-Gao HTS 93 | Avidin counter inactive | RGS8-Gao single inactive | RGS7-Gao single inactive | RGS16-Gao conf inactive | RGS4-Gao single inactive | RGS19-Gao single inactive
